Read-out in assay [1]: Interleukin-8 (IL8), CXCL8 (gene 3576)
The assay is described as follows: BSK_CASM3C_IL8: BioMAP Diversity Plus: CASM3C Assay for Interleukin-8 (IL8) Biomarker Activity (AID 2283042).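 Note: IL-8 protein level quantified by ELISA.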 The settings on record: primary human coronary artery smooth muscle cells; actives raise or lower the signal.

Read-out in assay [2]: Human Leukocyte Antigen - DR isotype (HLADR), HLA-DRA (gene 3122)
Description: BSK_CASM3C_HLADR: BioMAP Diversity Plus: CASM3C Assay for Human Leukocyte Antigen - DR isotype (HLADR) Biomarker Activity (AID 2283043).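 Note: cell-surface HLA-DR protein level quantified by ELISA.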 The note with it: primary human coronary artery smooth muscle cells; actives raise or lower the signal.

Read-out in assay [3]: Macrophage colony-stimulating factor (MCSF), CSF1 (gene 1435)
Description: BSK_CASM3C_MCSF: BioMAP Diversity Plus: CASM3C Assay for Macrophage colony-stimulating factor (MCSF) Biomarker Activity (AID 2283044).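 Note: M-CSF protein amount quantified by ELISA after 24 h exposure.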 The note with it: primary human coronary artery smooth muscle cells; actives raise or lower the signal.

Read-out in assay [4]: Low-density lipoprotein receptor (LDLR), LDLR (gene 3949)
The assay is described as follows: BSK_CASM3C_LDLR: BioMAP Diversity Plus: CASM3C Assay for Low-density lipoprotein receptor (LDLR) Biomarker Activity (AID 2283045).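 Note: LDLR protein level on the cell surface quantified by ELISA.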 The settings on record: primary human coronary artery smooth muscle cells; actives raise or lower the signal.

Read-out in assay [5]: Monocyte Chemoattractant Protein-1 (MCP1), CCL2 (gene 6347)
Description: BSK_CASM3C_MCP1: BioMAP Diversity Plus: CASM3C Assay for Monocyte Chemoattractant Protein-1 (MCP1) Biomarker Activity (AID 2283046).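 Note: MCP-1 level quantified by ELISA 24 h after dosing.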 The note with it: primary human coronary artery smooth muscle cells; actives raise or lower the signal.

Assay [6] can be described thus: BSK_CASM3C_Proliferation: Cell Proliferation Assessment in the BioMAP Diversity Plus: CASM3C Assay (AID 2283047).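 Note: sulforhodamine B total protein stain as relative cell number at 560 nm; sub-confluent cells exposed 48 h before staining; fitted both ways against DMSO so gain or loss of cell number.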 The note with it: primary human coronary artery smooth muscle cells.
Read-out in assay [7]: Monokine induced gamma interferon (MIG), CXCL9 (gene 4283)
Description: BSK_CASM3C_MIG: BioMAP Diversity Plus: CASM3C Assay for Monokine induced gamma interferon (MIG) Biomarker Activity (AID 2283048).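 Note: MIG protein level measured by ELISA.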 The note with it: primary human coronary artery smooth muscle cells; actives raise or lower the signal.

Read-out in assay [8]: serum amyloid A (SAA), SAA1 (gene 6288)
Description: BSK_CASM3C_SAA: BioMAP Diversity Plus: CASM3C Assay for serum amyloid A (SAA) Biomarker Activity (AID 2283049).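 Note: SAA protein level quantified by ELISA.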 The note with it: primary human coronary artery smooth muscle cells; actives raise or lower the signal.

Assay [9] in a line: BSK_CASM3C_SRB: Viability Assessment in the BioMAP Diversity Plus: CASM3C Assay (AID 2283050).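 Note: total protein by SRB staining as cytotoxicity measure in parallel cultures; cells exposed to compound for 24 h.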 The settings on record: primary human coronary artery smooth muscle cells.
Read-out in assay [10]: Thrombomodulin, THBD (gene 7056)
Description: BSK_CASM3C_Thrombomodulin: BioMAP Diversity Plus: CASM3C Assay for Thrombomodulin Biomarker Activity (AID 2283051).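 Note: thrombomodulin protein level measured by ELISA 24 h after dosing.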 The settings on record: primary human coronary artery smooth muscle cells; actives raise or lower the signal.

Read-out in assay [11]: Tissue Factor, F3 (gene 2152)
The assay is described as follows: BSK_CASM3C_TissueFactor: BioMAP Diversity Plus: CASM3C Assay for Tissue Factor Biomarker Activity (AID 2283052).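 Note: cell surface tissue factor protein level read by ELISA.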 The settings on record: primary human coronary artery smooth muscle cells; actives raise or lower the signal.

Read-out in assay [12]: Urokinase-type plasminogen activator receptor (uPAR), PLAUR (gene 5329)
The assay is described as follows: BSK_CASM3C_uPAR: BioMAP Diversity Plus: CASM3C Assay for Urokinase-type plasminogen activator receptor (uPAR) Biomarker Activity (AID 2283054).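 Note: cell-surface uPAR protein level quantified by ELISA.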 The note with it: primary human coronary artery smooth muscle cells; actives raise or lower the signal.

Read-out in assay [13]: Vascular cell adhesion molecule 1 (VCAM1), VCAM1 (gene 7412)
The assay is described as follows: BSK_CASM3C_VCAM1: BioMAP Diversity Plus: CASM3C Assay for Vascular cell adhesion molecule 1 (VCAM1) Biomarker Activity (AID 2283055).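 Note: VCAM-1 protein level quantified by ELISA on the cells.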 The settings on record: primary human coronary artery smooth muscle cells; actives raise or lower the signal.

Read-out in assay [14]: Collagen III, COL3A1 (gene 1281)
Description: BSK_hDFCGF_CollagenIII: BioMAP Diversity Plus: hDFCGF Assay for Collagen III Biomarker Activity (AID 2283056). The note with it: primary human foreskin fibroblasts; actives raise or lower the signal. The method, boiled down: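 ELISA readout of Collagen III in human dermal (foreskin) fibroblasts, taken 24 h post-treatment. Gain or loss relative to DMSO vehicle fitted in both directions.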

Read-out in assay [15]: Epidermal growth factor receptor (EGFR), EGFR (gene 1956)
Description: BSK_hDFCGF_EGFR: BioMAP Diversity Plus: hDFCGF Assay for Epidermal growth factor receptor (EGFR) Biomarker Activity (AID 2283057). The settings on record: primary human foreskin fibroblasts; actives raise or lower the signal. In short, it runs like this: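 Dosing human primary skin fibroblasts, then measuring surface EGFR by ELISA at 24 h, gives the endpoint; gains and losses relative to DMSO were fitted in both directions.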

Read-out in assay [16]: Interleukin-8 (IL8), CXCL8 (gene 3576)
Description: BSK_hDFCGF_IL8: BioMAP Diversity Plus: hDFCGF Assay for Interleukin-8 (IL8) Biomarker Activity (AID 2283058). The settings on record: primary human foreskin fibroblasts; actives raise or lower the signal. In short, it runs like this:
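IL-8 levels read by ELISA at 24 hours after dosing human skin fibroblast cultures. Parallel SRB staining assessed overt cytotoxicity, and gain or loss of signal was fitted against DMSO control.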

Read-out in assay [17]: Macrophage colony-stimulating factor (MCSF), CSF1 (gene 1435)
Description: BSK_hDFCGF_MCSF: BioMAP Diversity Plus: hDFCGF Assay for Macrophage colony-stimulating factor (MCSF) Biomarker Activity (AID 2283060). The note with it: primary human foreskin fibroblasts; actives raise or lower the signal. The method, boiled down:
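M-CSF levels read by ELISA at 24 h post-dosing in human skin fibroblasts. Parallel cultures stained with SRB assessed cytotoxicity at the same time point; response fitted in both directions against the DMSO baseline.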

The nature of assay [18]: BSK_hDFCGF_SRB: Viability Assessment in the BioMAP Diversity Plus: hDFCGF Assay (AID 2283061).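 Note: cells exposed to compound for 24 h before the read.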 The note with it: primary human foreskin fibroblasts. The method, boiled down:
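Viability was read as total protein: after 10% TCA fixation, wells were stained with 0.1% sulforhodamine B and read at 560 nm. Primary human foreskin fibroblasts were dosed for 24 h, with bidirectional fitting versus DMSO.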

The nature of assay [19]: BSK_hDFCGF_Proliferation: Cell Proliferation Assessment in the BioMAP Diversity Plus: hDFCGF Assay (AID 2283059).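 Note: curves fitted for both rise and fall of signal versus DMSO baseline.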 The note with it: primary human foreskin fibroblasts. The method, boiled down: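 Sub-confluent human foreskin fibroblast cultures receive test chemical […]. Relative cell number is quantified by sulforhodamine B staining (0.1%, after 10% TCA fixation) at 560 nm, with bidirectional fitting referenced to DMSO.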

Active and inactive are the calls of the source. Rule for the calls: active = hit-call score of the fitted dose curve at least 0.9, where 1 is the maximum; inactive = score below 0.9.

As for `Oc1ccccc1`, the result in assay [1], in [2], in assay [3], in [4], in [5] and in assay [6] was inactive. The outcome in [7], in assay [8], in assay [9], in [10], in [11] and in [12] was inactive. The result in assay [13], in assay [14], in [15], in [16], in assay [17] and in assay [18] was inactive.
In the case of `CCCCCc1ccc(N)cc1`, the outcome in assay [1], in assay [2], in assay [3], in assay [4], in [5] and in assay [6] was inactive. In addition, the outcome in assay [7], in [8], in [9], in [10], in assay [11] and in assay [12] was inactive. The result in assay [13], in assay [14] and in assay [18] was inactive. Further, the values for the concentration at half-maximal activity (AC50) in assay [15] and in assay [19] were 0.0546 µM (active) and 9.38 µM (active), respectively.
Take `Clc1cc(Cl)c2c(c1)N=C1CCCCCN1C2`: the outcome in [1], in assay [2], in assay [3], in [4], in [5] and in assay [6] was inactive. Further, the result in [7], in assay [8], in assay [9], in assay [10], in [11] and in assay [12] was inactive. Besides, the outcome in [13], in assay [14], in assay [15], in [16], in [17] and in assay [18] was inactive.
In the case of `CCCCCCCCCCCCO`, the AC50 is 35 µM (active) in [1]; 31.5 µM (active) in assay [2]; 31.2 µM (active) in [3]; 34.7 µM (active) in assay [5]; 32.6 µM (active) in [6]; 31.3 µM (active) in [7]. For the same molecule, the AC50 was 29.4 µM (active) in assay [8]; 32.3 µM (active) in [11]; 31 µM (active) in [13]; 15.4 µM (active) in assay [14]; 19.8 µM (active) in [15]; 37.4 µM (active) in assay [16]. In addition, the figures for the AC50 in [17] and in assay [18] were 33.4 µM (active) and 30.6 µM (active), respectively. Also, the outcome in assay [4], in assay [9], in assay [10] and in assay [12] was inactive.
As to `c1ccc(C[n+]2cccc3ccccc32)cc1`, the result in [1], in assay [2], in [3], in [4], in [5] and in assay [6] was inactive. Further, the outcome in assay [7], in [8], in [9], in [10], in [11] and in assay [12] was inactive. Further, the outcome in [13], in [14], in assay [15] and in [18] was inactive.
Take `CCN(Cc1cccnc1)C(=O)c1cccc(Cl)c1[C@]1(C)C(=O)N(Cc2ccc(OC)cc2OC)c2ccc(Cl)cc21`: the outcome in assay [1], in assay [3], in [5], in [7], in [8] and in assay [9] was inactive. In addition, the result in [10], in assay [11], in assay [12], in assay [14] and in [18] was inactive. Besides, the AC50 in assay [2] was 29.8 µM (active); in [4], 1.39 µM (active); in [6], 12.6 µM (active); in assay [13], 5.43 µM (active); in assay [15] it was 5.95 µM (active); in assay [19], 5.1 µM (active).
With `CN1C(=O)CC[C@H]1c1cccnc1`, the result in assay [1], in [2], in assay [3], in assay [4], in assay [5] and in [6] was inactive. For the same molecule, the outcome in assay [7], in [8], in [9], in assay [10], in assay [11] and in assay [12] was inactive. The outcome in [13], in assay [14], in assay [15], in assay [16], in assay [19] and in [18] was inactive.

For orientation: AC50 means the midpoint of the concentration-response curve, whichever way the signal moves.
